Our source for the inhibition values is ChEMBL document CHEMBL1961873, “Compounds: GSK PKIS; Assays: Nanosyn kinase panel” (2012).

Several values for one entry are separate records, joined by “and”; a condition that tells them apart may be missing. Equal values may be shown once.
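Note: values are mean percent inhibition of MRCKB, screened as part of the GSK PKIS kinase inhibitor set.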

The assay deals with Serine/threonine-protein kinase MRCK beta (Homo sapiens) (UniProt Q9Y5S2). The note with it: at 0.1 µM.
Serine/threonine-protein kinase MRCK beta (Homo sapiens), sequence (Q9Y5S2 whole entry): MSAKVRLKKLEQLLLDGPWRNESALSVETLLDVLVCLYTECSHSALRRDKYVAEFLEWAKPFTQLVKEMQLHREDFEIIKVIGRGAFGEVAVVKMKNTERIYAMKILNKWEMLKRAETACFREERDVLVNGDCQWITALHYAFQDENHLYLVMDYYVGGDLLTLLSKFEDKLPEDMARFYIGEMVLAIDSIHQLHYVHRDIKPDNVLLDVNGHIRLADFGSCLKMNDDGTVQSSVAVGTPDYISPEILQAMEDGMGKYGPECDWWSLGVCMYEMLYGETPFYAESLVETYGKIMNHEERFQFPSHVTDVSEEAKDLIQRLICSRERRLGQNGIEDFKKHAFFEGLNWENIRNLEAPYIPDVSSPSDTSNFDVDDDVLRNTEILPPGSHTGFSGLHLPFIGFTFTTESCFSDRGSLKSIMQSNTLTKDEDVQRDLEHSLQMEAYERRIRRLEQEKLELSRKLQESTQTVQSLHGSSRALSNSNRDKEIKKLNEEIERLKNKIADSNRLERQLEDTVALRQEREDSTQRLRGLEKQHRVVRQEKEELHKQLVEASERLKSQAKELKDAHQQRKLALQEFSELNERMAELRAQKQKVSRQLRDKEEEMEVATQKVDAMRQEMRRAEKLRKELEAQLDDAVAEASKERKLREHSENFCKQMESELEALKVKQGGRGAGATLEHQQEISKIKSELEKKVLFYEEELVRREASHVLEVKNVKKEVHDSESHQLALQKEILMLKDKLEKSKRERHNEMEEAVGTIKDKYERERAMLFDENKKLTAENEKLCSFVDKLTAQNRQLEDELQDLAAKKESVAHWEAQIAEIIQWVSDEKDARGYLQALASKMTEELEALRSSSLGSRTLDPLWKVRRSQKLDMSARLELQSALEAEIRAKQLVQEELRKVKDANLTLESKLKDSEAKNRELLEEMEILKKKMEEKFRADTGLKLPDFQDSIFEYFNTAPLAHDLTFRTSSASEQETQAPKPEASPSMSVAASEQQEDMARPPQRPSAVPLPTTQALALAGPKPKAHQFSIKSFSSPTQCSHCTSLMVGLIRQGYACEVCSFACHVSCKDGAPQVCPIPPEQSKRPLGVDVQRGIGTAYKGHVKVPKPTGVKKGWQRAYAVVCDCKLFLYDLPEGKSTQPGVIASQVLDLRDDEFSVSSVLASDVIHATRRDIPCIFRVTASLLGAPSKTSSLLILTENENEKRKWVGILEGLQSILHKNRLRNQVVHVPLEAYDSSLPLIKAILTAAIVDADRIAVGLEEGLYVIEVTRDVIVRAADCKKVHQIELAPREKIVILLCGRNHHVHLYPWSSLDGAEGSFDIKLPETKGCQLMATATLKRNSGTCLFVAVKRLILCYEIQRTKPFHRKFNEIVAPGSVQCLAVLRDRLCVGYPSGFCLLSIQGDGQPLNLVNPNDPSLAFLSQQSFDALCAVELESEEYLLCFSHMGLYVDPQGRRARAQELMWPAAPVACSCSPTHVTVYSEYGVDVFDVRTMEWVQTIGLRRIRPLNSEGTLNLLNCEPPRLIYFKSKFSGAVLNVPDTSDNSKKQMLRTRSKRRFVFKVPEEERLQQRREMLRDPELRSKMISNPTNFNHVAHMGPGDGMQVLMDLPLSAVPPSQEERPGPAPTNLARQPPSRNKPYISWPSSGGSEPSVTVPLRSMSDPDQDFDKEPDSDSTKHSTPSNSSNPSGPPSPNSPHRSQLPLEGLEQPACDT
As for `Nc1nonc1-c1nc2cnccc2n1C1CC1`, the inhibition is 7.62% and 9.27%. Consider `NS(=O)(=O)c1cccc(N/C=C2\C(=O)Nc3ccccc32)c1`, for which the inhibition was 0.57%. As for `CC1=C(C(=O)Nc2ccc3[nH]ncc3c2)C(c2ccc(F)cc2)N=C(c2ccc(C(F)(F)F)nc2)N1` (stereo unspecified), the figure is -0.07%; as for `CNC(=O)c1cncc(/C=C/c2ccccc2C)c1`, -0.34%; as for `CN1CCC(C(=O)Nc2n[nH]c3nc(-c4ccc(O)cc4)c(Br)cc23)CC1`, 1.99% and 0.84%. As for `Cc1cc(O)cc(C)c1/C=C/c1cncc(C(N)=O)c1`, the figure is 1.39%; as for `CS(=O)(=O)Nc1ccc(-c2cc(-c3ccccc3)cc(C(N)=O)c2N)cc1`, 0.74%; as for `CS(=O)(=O)CCNCc1ccc(-c2ccc3ncnc(Nc4ccc(OCc5ccccc5)cc4)c3c2)o1`, 0.05%. Consider `CCOc1ccc2c(-c3ccnc(Nc4cc(OC)cc(C(F)(F)F)c4)n3)cnn2n1`, for which the inhibition stood at 0.09%. As for `Cc1cc(O)cc(C)c1/C=C/c1cncc(C(=O)OC(C)(C)C)c1`, the figure is 1.45%; as for `O=C1Nc2ccccc2/C1=C1\CCc2cc(O)ccc21`, 1.68%. Consider `CCS(=O)(=O)c1ccc(OC)c(Nc2ncc(-c3cccc(F)c3)o2)c1`, for which the inhibition was found to be 0.15%. The figure for `COc1cccc(Nc2nccc(-c3cnn4ncccc34)n2)c1` is -1.65%; for `Nc1ncnc2occ(-c3ccc(NC(=O)Nc4cc(C(F)(F)F)ccc4F)cc3)c12` it is 0.53% and -0.08%; for `O=C(Nc1n[nH]c2nnc(-c3cccnc3)cc12)C1CC1` it is 0.62%.

In the case of `O=C(O[C@H]1CN[C@H](C#Cc2cc3ncnc(Nc4ccc5c(cnn5Cc5ccccc5)c4)c3s2)C1)N1CCOCC1`, the inhibition was -0.65%. The figure for `COc1cc(N2CCN(C(C)C)CC2)ccc1Nc1nc(Nc2cccc3ncccc23)c2cc[nH]c2n1` is 0.85%; for `CS(=O)(=O)CCNCc1ccoc1-c1ccc2ncnc(Nc3ccc(OCc4ccccc4)cc3)c2c1` it is -0.65%; for `CCN1CCC(C(=O)Nc2n[nH]c3nnc(-c4cccc(F)c4F)cc23)CC1` it is 0.8%.

For the molecule `COc1ccc(-c2nn3ncccc3c2-c2ccnc(Nc3ccc(F)c(F)c3)n2)cc1`, the inhibition is -0.01%. The figure for `CCS(=O)(=O)c1ccc(OC)c(Nc2ncc(-c3cccc(C(C)=O)c3)o2)c1` is -1.42%; for `c1cnn2ncc(-c3ccnc(NCCCN4CCOCC4)n3)c2c1` it is 0.55%. As for `CN(C)CCNC(=O)Nc1ccc(N(C)c2ccnc(Nc3ccc(CS(C)(=O)=O)cc3)n2)cc1`, the figure is 1.09%; as for `CCn1c(-c2nonc2N)nc2cncc(C(=O)NCCNC)c21`, 23.3%; as for `COc1cc(N2CCN(C(C)C)CC2)ccc1Nc1nc(Nc2cccc(F)c2C(=O)O)c2cc[nH]c2n1`, -1.28%.

Take `COC(=O)Nc1nc2cc(Oc3ccc(NC(=O)Nc4ccccc4)cc3)ccc2[nH]1`: the inhibition is -0.1%.

For the molecule `NC(=O)c1ccc2c(-c3ccnc(NCCCO)n3)c(-c3ccc(F)cc3)nn2c1`, the inhibition was 0.29%.

For `CS(=O)(=O)Nc1ccc(-c2ccc3c(NC(=O)C4CC4)n[nH]c3c2)cc1`, the inhibition is -0.12%. As for `COC(=O)Nc1nc2ccc(Oc3ccc(NC(=O)Nc4cc(C(F)(F)F)ccc4F)cc3)cc2s1`, the figure is 0.73%. The figure for `COc1ccccc1-c1cc(/C=C2\C(=O)Nc3ncc(Br)cc32)cc(Br)c1O` is -0.06%; for `Cc1nnc(-c2cccc(-c3ccc(C(=O)NCC4CC4)cc3)c2)o1` it is -0.19%.
